# In the supplement of paper PMC9694430:
# Experiments:
# Assay in all cases: thermal shift delta Tm vs DMSO control; higher = stronger stabilization (binding)
# Settings in all cases: 12.5 µM; protein concentration 2 µM
# [1] = test system: LOC_OS01G01410-cb001
# Method in brief: (§1)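 Thermal shift values come from differential scanning fluorimetry on purified rice kinase domains made in E. coli, with melting temperatures obtained from Boltzmann fits. Samples of 19.5 μl held 2 μM kinase, 100 mM potassium phosphate pH 7.5, 150 mM NaCl, 10% glycerol, 5 × SYPRO Orange and compound in DMSO, and were heated from 25°C to 95°C at 0.05°C/s. Each shift is a triplicate mean relative to the DMSO-only protein sample.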
# [2] = test system: LOC_OS01G02750-cb003
# Method in brief: as §1
# [3] = test system: LOC_OS01G10900-cb004
# Method in brief: as §1
# [4] = test system: LOC_OS01G13800-cb001
# Method in brief: as §1
# [5] = test system: LOC_OS01G14860-cb001
# Method in brief: as §1
# [6] = test system: LOC_OS01G21960-cb002
# Method in brief: as §1
# [7] = test system: LOC_OS01G39600-cb002
# Method in brief: as §1
# [8] = test system: LOC_OS01G48390-cb002
# Method in brief: as §1
# [9] = test system: LOC_OS01G51400-cb002
# Method in brief: as §1
# [10] = test system: T1, LOC_OS01G52050-cb004
# T1 sequence (whole entry): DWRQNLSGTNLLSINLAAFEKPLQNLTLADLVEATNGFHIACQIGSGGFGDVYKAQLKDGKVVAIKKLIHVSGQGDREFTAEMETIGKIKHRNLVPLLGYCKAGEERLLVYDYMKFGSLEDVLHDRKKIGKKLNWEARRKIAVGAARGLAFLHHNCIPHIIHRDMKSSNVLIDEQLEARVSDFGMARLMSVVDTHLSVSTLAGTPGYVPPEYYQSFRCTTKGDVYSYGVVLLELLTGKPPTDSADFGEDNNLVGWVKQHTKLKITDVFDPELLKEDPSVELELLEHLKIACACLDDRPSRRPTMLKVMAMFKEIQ
# Method in brief: as §1
# [11] = test system: LOC_OS01G57100-cb003
# Method in brief: as §1
# [12] = test system: LOC_OS01G60330-cb001
# Method in brief: as §1
# [13] = test system: LOC_OS01G60700-cb002
# Method in brief: as §1
# [14] = test system: LOC_OS01G63280-cb003
# Method in brief: as §1
# [15] = test system: LOC_OS01G67340-cb003
# Method in brief: as §1
# [16] = test system: LOC_OS01G70970-cb002
# Method in brief: as §1
# [17] = test system: LOC_OS02G07810-cb001
# Method in brief: as §1
# [18] = test system: LOC_OS02G08530-cb003
# Method in brief: as §1
# [19] = test system: LOC_OS02G14120-cb001
# Method in brief: as §1
# [20] = test system: LOC_OS02G17970-cb001
# Method in brief: as §1
# 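Also: purified Escherichia coli-expressed rice kinase domain construct.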
Compound,thermal shift delta Tm [1] [°C],thermal shift delta Tm [2] [°C],thermal shift delta Tm [3] [°C],thermal shift delta Tm [4] [°C],thermal shift delta Tm [5] [°C],thermal shift delta Tm [6] [°C],thermal shift delta Tm [7] [°C],thermal shift delta Tm [8] [°C],thermal shift delta Tm [9] [°C],thermal shift delta Tm [10] [°C],thermal shift delta Tm [11] [°C],thermal shift delta Tm [12] [°C],thermal shift delta Tm [13] [°C],thermal shift delta Tm [14] [°C],thermal shift delta Tm [15] [°C],thermal shift delta Tm [16] [°C],thermal shift delta Tm [17] [°C],thermal shift delta Tm [18] [°C],thermal shift delta Tm [19] [°C],thermal shift delta Tm [20] [°C]
C[C@@H](Nc1cc(F)cc(F)c1)c1cc(C(=O)N(C)C)cc2c(=O)cc(N3CCOCC3)oc12,0.11,1.11,0.28,0.04,0.22,-0.4,-0.77,0.46,0.01,-0.12,0.51,1.18,1.09,0.24,0.36,0.08,0.6,0.37,0.3,0.78
COc1cc(OC)c(C=C2C(=O)Nc3ccccc32)c(OC)c1,0.16,0.24,1.24,0.46,0.32,0.88,0.01,0.22,0.14,-0.14,1.44,0.76,0.97,-0.13,0.36,0.32,0.32,0.7,0.94,0.65
C[C@@H](Oc1cc(-n2cnc3ccc(CN4CCN(C)CC4)cc32)sc1C(N)=O)c1ccccc1C(F)(F)F,0.17,0.34,3.48,0.56,0.12,1.19,0.33,0.1,-0.17,0.53,0.34,0.7,0.72,0.17,0.69,0.44,1.22,3.01,-0.04,0.25
O=C(NOCC(O)CO)c1cc(Br)c(F)c(F)c1Nc1ccc(I)cc1F (stereo not given),0.9,3.49,1.07,1.05,1.29,1.44,0.76,1.12,0.46,2.46,2.4,2.2,1.6,1.18,0.03,0.55,2.41,1.08,1.22,2.02
"Cc1[nH]c(/C=C2\C(=O)Nc3ccccc32)c(C)c1CCC(=O)O [Orantinib (TSU-68, SU6668)]",4.79,1.43,0.18,0.08,1.9,2.76,6.8,1.34,0.2,3.61,2.5,12.6,0.82,0.57,1.81,4.33,1.32,4.91,7.18,0.78
CCOc1cc(N2CCC(O)CC2)ccc1Nc1ncc2c(n1)N(C)c1ccccc1C(=O)N2C,0.48,0.5,0.7,-0.03,0.03,0.41,-0.54,0.04,0.06,-0.47,1.56,0.82,1.24,-0.13,-0.04,0.52,0.39,0.9,-0.64,0.7
CO[C@@H](C)Cn1c(=O)n(C)c2cnc3ccc(-c4cncc(C(C)(C)O)c4)cc3c21,0.7,1.17,0.3,0.76,0.77,0.72,0.26,0.5,0.38,1.9,1.94,0.57,1.37,0.84,0.62,0.44,0.65,1.76,2.83,0.61
CCn1c(N)c(C(=O)NC)c(=O)c2ccc(C#CC(C)(O)COC)nc21 (stereo not given),0.45,0.44,-0.01,-0.17,0.21,0.3,-1.69,0.18,0.37,0.36,0.95,1.02,1.1,0.41,0.38,1.97,0.99,1.25,1.34,0.48
CCN1CCN(Cc2ccc(Nc3ncc(F)c(-c4cc(F)c5nc(C)n(C(C)C)c5c4)n3)nc2)CC1,1.5,2.83,4.97,-0.66,7.4,3.11,0.45,1.47,0.13,1.08,-0.28,0.1,0.59,0.27,0.39,-0.01,0.46,2.49,5.93,0.23
O=C(Nc1c[nH]nc1-c1nc2ccc(CN3CCOCC3)cc2[nH]1)NC1CC1,5.91,3.78,2.15,-0.38,8.12,3.45,6.02,2.89,0.42,7.67,0.91,11.9,1.09,5.34,1.94,7.9,0.64,3.3,11.9,0.14
COc1cc(Nc2ncc(F)c(Nc3ccc4c(n3)N(COP(=O)(O)O)C(=O)C(C)(C)O4)n2)cc(OC)c1OC [Fostamatinib (R788)],1.98,-0.16,0.33,-0.55,4.38,3.63,9.1,0.22,0.49,6.23,4.42,6.53,0.92,0.09,1.18,3.04,0.54,3.76,11,0.23
C[C@@H]1CN(C(=O)c2ccc(NC(=O)c3cc(O[C@H](C)c4c(Cl)ccc(F)c4Cl)c(N)nn3)cc2)C[C@H](C)N1 [Ensartinib (X-396)],2.83,1.44,2.67,-0.39,0.08,0.04,0.4,5.02,-0.19,3.28,4.79,-0.22,0.66,-0.05,7.25,0.84,0.09,2.29,12,0.57
